# NIH3T3 tox = cytotoxic compounds in NIH 3T3 cells. Potency, µM (top dose mostly 96.7 µM), without a hit: at the top dose activity change, negative = cytotoxicity, actives largely listed as inhibitors. 4.3% of 94,000 active. AID 1345082. NIH 3T3 viability, CellTiter-Glo ATP luminescence, 48-72 h; further: nearly all actives have a fitted effect of over 55% in size
#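 Luminescent ATP readout (CellTiter-Glo, 10 min RT) after 48 or 72 hr compound exposure of NIH 3T3 cells seeded at 400 cells/well in 1536-well format; quantitative HTS.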
# HEK293 tox = HEK 293 cell cytotoxicity | HEK 293 viability, ATP luminescence (CellTiter-Glo), 48-72 h | Potency, µM (titrated, usually from 115 µM), for inactives: at the highest dose activity change, negative = cytotoxicity, hits mostly inhibitors | 6.6% of 94,000 active; further: nearly all actives have a fitted effect of over 60% in size
#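 Luminescence from cellular ATP, measured with CellTiter-Glo, indicates HEK 293 viability. Cells plated at 250 cells/well are treated with compound for 48 or 72 hr at 37 degree Celsius before reagent addition.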
# NPR1 antag = blocks ANP-stimulated signaling of human Npr1 receptor | P16066 | HEK293 hNpr1 GloSensor cGMP, ANP-stimulated luminescence | Potency, µM (series often up to 46.3 µM), for the others: at the highest dose activity change, negative = inhibition, most hits filed as inhibitors | 1.6% of 76,000 active; calls by dose curve; further: nearly all actives have a fitted effect of over 60% in size
#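 Compound pre-incubated 30 min at room temperature on GloSensor-loaded HEK293 cells stably carrying hNpr1 and the pGS-40F cGMP biosensor. Stimulation uses hNppA at 0.1 nM final; luminescence is taken at baseline and 20 min post-agonist.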
# FLuc inh = Photinus pyralis luciferase inhibition; purified P. pyralis luciferase, luminescence, biochemical; P08659; 2.5% of 76,000 active; Potency, µM (highest dose often 115 µM), hits mostly inhibitors; further: nearly all actives have a fitted effect of over 65% in size
# Target sequence (P08659 whole entry, looked up): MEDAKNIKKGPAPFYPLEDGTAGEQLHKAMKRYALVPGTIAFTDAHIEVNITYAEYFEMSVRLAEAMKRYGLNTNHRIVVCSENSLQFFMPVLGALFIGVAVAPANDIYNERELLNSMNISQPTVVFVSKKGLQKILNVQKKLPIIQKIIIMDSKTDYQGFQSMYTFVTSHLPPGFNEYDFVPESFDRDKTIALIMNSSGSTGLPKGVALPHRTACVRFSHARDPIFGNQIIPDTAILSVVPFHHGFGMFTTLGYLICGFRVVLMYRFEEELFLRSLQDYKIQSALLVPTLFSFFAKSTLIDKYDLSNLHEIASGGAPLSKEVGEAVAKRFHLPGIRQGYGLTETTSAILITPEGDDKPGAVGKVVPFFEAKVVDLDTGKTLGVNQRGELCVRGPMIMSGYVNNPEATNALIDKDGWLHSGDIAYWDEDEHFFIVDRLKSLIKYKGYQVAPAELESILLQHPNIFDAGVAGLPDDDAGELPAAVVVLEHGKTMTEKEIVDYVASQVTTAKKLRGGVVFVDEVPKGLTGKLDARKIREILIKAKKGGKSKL
#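 FLuc 10nM, D-luciferin 10uM, ATP 10uM, Mg acetate 10mM, Tris acetate pH 7.5, Tween/BSA; cpd qHTS; enzyme added last; CCD luminescence.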
# Starred values were filed as active, the others as inactive; i = inactive; ? = inconclusive; nt = no result given; ! = not active in a repeat; [ ] = another dose, or the depositor's remark. Hits are enriched below; roughly 11% of the tested compounds scored in any of these assays. Unless noted, the call rests on the fitted dose curve; in most records, active means well fitted curve in the direction sought with a large enough effect; inconclusive means small, poorly fitted or top-dose-only effect, or another doubt; inactive means no such curve, though single readings can be large; an effect the other way counts as inactive or inconclusive. On the % scale 0 is the no-effect control and ±100 the full control effect; potency means the concentration at half of the fitted maximal effect.
SMILES,NIH3T3 tox,HEK293 tox,NPR1 antag,FLuc inh
CCOc1ccc(C(=O)N2CCCC(c3noc(COc4ccccc4)n3)C2)cc1 (centres undefined),?,?,-5%,i
COc1ncccc1-c1nc2cc(C(=O)Nc3cccc(Cl)c3)ccc2o1,-32%,13µM*,nt,nt
COc1ccc(-c2cnc(Nc3ccc(CN4CCN(C)CC4)cc3)c3c2CCO3)cn1,28µM*,?,-15%[70.6 µM],?
O=C(N[C@@H]1CN(C(=O)NC2CCCCC2)CCC[C@H]1O)c1ccc(OCc2ccccc2)cc1,?,?,5%,i
COc1ccc(-c2nc(-c3c(C)noc3C)cc3c2cc(C)n3CCN(C)C)cc1OC,?,89µM*,-16%[70.6 µM],i
Cc1ccc(NC(=O)c2ccc3c(c2)N(C)C2CCCN2C3=O)cc1 (centres undefined),i,5%,-23%,22µM*
Oc1ccccc1CNC1(Cc2cc(-c3ccccc3)on2)COC1,?,-21%[172 µM],-4%[70.6 µM],i
Cc1noc(C)c1-c1cc2cc(CO)oc2c(NCCN2CCOCC2)n1,?,?,-9%[70.6 µM],i
COc1ccc(-c2cc(C(=O)NCC(C)C)c3c(C4CCCN4)nn(C)c3n2)cc1 (centres undefined),32µM*,?,nt,nt
CN(C)C(=O)N1CCN(Cc2ccccc2-c2cccnc2)CC1,-25%[138 µM],-11%[172 µM],nt,nt
OCc1cccc(-c2ccc3ncc(Nc4ccnc(N5CCOCC5)c4)n3n2)c1,?,100µM*,6%[70.6 µM],?
COc1ccccc1-c1ccnc(N[C@H]2CO[C@H]3[C@@H]2OC[C@@H]3NS(=O)(=O)c2cccc3cccnc23)n1,-23%,-19%,6%,i
CC(=O)N1CCN(C(=O)c2nc3cccnc3n(Cc3ccccc3)c2=O)CC1,-16%,-9%,nt,nt
O=C1[C@@H]2C[C@@H](O)CN2C2(CN(Cc3ccccn3)C2)C(=O)N1Cc1cccc(Cl)c1,-14%[174 µM],-8%[172 µM],2%[70.6 µM],i
CCCN1CCC2(CCN(C(C)=O)CC2)Oc2ccccc21,-5%[138 µM],-8%[172 µM],16%[70.6 µM],i
Cc1nc(-c2ccccc2)n(Cc2cc(F)cc(F)c2)c(=O)c1CCO,?,?,-2%,i
Clc1ccccc1CNC1(Cc2cc(-c3ccccc3)on2)COC1,?,112µM*,-14%[70.6 µM],i
CC(=O)NC1CCCN(c2ccc3nnc(-c4ccccc4)n3n2)C1 (centres undefined),-25%,-13%,nt,nt
CCN1C(=O)Cc2cc(C(=O)NCc3c(C)cc(C)cc3C)ccc21,?,40µM*,-14%,i
Cc1ccccc1S(=O)(=O)N1CCCC(CCC(=O)NCc2ccc(F)cc2)C1 (centres undefined),-8%,?,-1%,i
Cc1cn2nc(C(=O)NCc3ccc(F)cc3F)cc2c(N(C)Cc2ccccc2)n1,35µM*,?,2%,i
O=C1CC2(CCN([S+](=O)([O-])c3cccc(C(F)(F)F)c3)CC2)Oc2cc(Cl)ccc21,?,32µM*,0%,i
O=C(NCc1ccc2c(c1)OCO2)C1COC2(CCCCC2)N1C(=O)c1cccc(F)c1 (centres undefined),?,?,-10%,i
Cc1ccccc1N(C)C1CN(Cc2ccc(C(F)(F)F)cc2)C1,?,100µM*,nt,nt
O=C(NC1CCCCCC1)C1CCc2nnc(-c3cccc(C(F)(F)F)c3)n21 (centres undefined),?,-25%,nt,nt
SMILES,NIH3T3 tox,HEK293 tox,NPR1 antag,FLuc inh
Cn1ncc2c(C(=O)NCc3ccc(Cl)cc3)cc(-c3ccccc3C(F)(F)F)nc21,?,32µM*,nt,nt
O=C(NCC(=O)N1CCC(Cc2ccccc2)CC1)c1ccc(-c2cnc3ccccc3c2)cc1,?,10µM*,nt,nt
CCN(C)C(=O)C(C)N1CCc2onc(-c3ccc(-c4ccccc4)cc3)c2C1 (centres undefined),?,?,?,20µM*
CC(C)NC[C@H]1Cn2c(-c3cccc(Cl)c3)cnc2CO1,-22%[138 µM],-14%[172 µM],1%[70.6 µM],i
O=C(CCc1ccccc1)N1CCC(O)(c2csc(CN3CCc4ccccc4C3)n2)CC1,?,?,-12%,i
Cc1ccc(C(=O)NC2CCCN(c3cc(-c4ccc(F)cc4)[nH]n3)C2)cc1 (centres undefined),?,?,0%,i
CC(C)NC(=O)CCC1CCN(C(=O)c2ccccc2F)CC1,i,2%,0%,40µM*
COC(=O)CC(=O)N1CCC(C(=O)N2CCC(N3Cc4cccn4C3=O)CC2)CC1,-5%,i,nt,nt
O=C(NCc1cccs1)c1csc(N2CCN(c3ccc(F)cc3)CC2)n1,?,32µM*,?,i
O=C1c2c(nc(CNCc3cccc(F)c3)n2Cc2ccccc2)NCCN1Cc1cccc(Cl)c1,?,?,-24%,i
COCCC(=O)N1CC(Oc2ccc(-c3noc(-c4ccccc4)n3)cc2)C1,?,22µM*,20µM*,13µM*
Cn1ccc2c(C(=O)NCCC(N)=O)nc(-c3ccccc3)cc21,100µM*,-3%[172 µM],2%[70.6 µM],i
O=C(c1ccc(Cl)cc1)N1CCN(c2cc(-c3ccc(F)cc3)[nH]n2)CC1,35µM*,?,?,i
CN(C)c1cccc(-c2cnc3[nH]cc(CC(=O)NCc4cccnc4)c3c2)c1,?,?,-10%[70.6 µM],?
COc1cccc(NC(=O)C2(C)CN(C)Cc3ccc(NCc4ccccc4)nc32)c1 (centres undefined),40µM*,?,-2%[70.6 µM],i
O=C(Cc1cccc(F)c1)N1CCC(n2cc(-c3nc(-c4ccccc4)no3)nn2)CC1,i,-1%,1%,i
O=C1NCCOCCN(C(=O)Nc2ccc3c(c2)OCCO3)[C@@H]2CCCC[C@H]12,-2%,-1%,-23%,16µM*
CCOC(=O)[C@H]1C[C@]2(CCCCN(CCOC)C2=O)N(C(=O)C2CCCC2)[C@H]1c1ccco1,-9%,?,nt,nt
COCCNc1ncc(-c2ccc(NC(C)=O)cc2)c2c1OCC2,?,?,5%[70.6 µM],i
O=C1c2cnc(-c3ccsc3)nc2OCCN1c1cccc(C(F)(F)F)c1,112µM*,100µM*,?,63µM*
COc1ccc(OC)c(NC(=O)c2cc(-c3ccc[nH]3)n[nH]2)c1,45µM*,40µM*,-8%,?
COCCNC(=O)c1cc(-c2ccccc2F)cc2c1OCCN2Cc1cccnc1,89µM*,?,-18%[70.6 µM],i
Cc1cn2nnc(C(=O)NCc3ccc4c(c3)OCO4)c2c(=O)[nH]1,4%,7%,2%,40µM*
O=c1n(-c2ccc(F)cc2F)nc2n1CCN(Cc1ccc(F)cc1)C2,?,50µM*,19%,i
O=C(NCc1cccc(F)c1)C1CCN(Cc2ccccc2-c2cccnc2)CC1,-30%,-26%,nt,nt
COc1ccc(CC(=O)N[C@H]2C[C@@H](c3nc(-c4ccc(OC(F)(F)F)cc4)no3)N(C)C2)cc1,?,35µM*,?,i

# High-throughput results deposited in PubChem by National Center for Advancing Translational Sciences (NCATS).
